# Results taken from PubChem BioAssay AID1159580 (chemical genetic matrix, 2015).
# Hit rate of the full screen: of about 5,500 compounds, about 2,000 (36%) were called active. Roughly 18% stayed inconclusive and do not appear here. The list shows a part of the results. Unmarked numbers belong to inactive results. Cut-off read from the data, not from the text of the source: active = normalized growth mostly below about 0.91 (no sharp cut-off); inconclusive = no clear call, values can overlap the other calls; inactive = mostly above about 0.92.
# Assay: chemical genetic growth profiling, strain panel (AID 1159580);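 note: tested at 20 µM; growth read once vehicle control cultures reached saturation at 30 °C; 1 = growth at the plate median or of vehicle wells; lower values mean less growth of the strain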
# Settings: growth OD
# [1] = S. cerevisiae deletion strains, locus YAL013W, strain DEP1, hits give low values
# [2] = S. cerevisiae deletion strains, locus YBR229C, strain ROT2, hits give low values
# [3] = S. cerevisiae deletion strains, locus YDL101C, strain DUN1, hits give low values
# [4] = S. cerevisiae deletion strains, locus YDR150W, strain NUM1, hits give low values
# [5] = S. cerevisiae deletion strains, locus YEL061C, strain CIN8, hits give low values
# [6] = S. cerevisiae deletion strains, locus YGR078C, strain PAC10, hits give low values
# [7] = S. cerevisiae deletion strains, locus YHR030C, strain SLT2, hits give low values
# [8] = S. cerevisiae deletion strains, locus YHR087W, strain rtc3, hits give low values
# [9] = S. cerevisiae deletion strains, locus YJR043C, strain POL32, hits give low values
# [10] = S. cerevisiae deletion strains, locus YJR075W, strain HOC1, hits give low values
# [11] = S. cerevisiae deletion strains, locus YKL190W, strain CNB1, hits give low values
# [12] = S. cerevisiae deletion strains, locus YLR039C, strain RIC1, hits give low values
# [13] = S. cerevisiae deletion strains, locus YLR058C, strain SHM2 (second series), hits give low values
# [14] = S. cerevisiae deletion strains, locus YLR085C, strain ARP6, hits give low values
# [15] = S. cerevisiae deletion strains, locus YLR262C, strain YPT6, hits give low values
# [16] = S. cerevisiae deletion strains, locus YML094W, strain GIM5, hits give low values
# [17] = S. cerevisiae deletion strains, locus YMR219W, strain ESC1, hits give low values
# [18] = S. cerevisiae deletion strains, locus YMR263W, strain SAP30, hits give low values
# [19] = S. cerevisiae deletion strains, locus YMR307W, strain GAS1, hits give low values
# [20] = S. cerevisiae deletion strains, locus YNL153C, strain GIM3, hits give low values
# [21] = S. cerevisiae deletion strains, locus YNL298W, strain CLA4 (second series), hits give low values
# [22] = S. cerevisiae deletion strains, locus YNL322C, strain KRE1, hits give low values
# [23] = S. cerevisiae deletion strains, locus YNR030W, strain Alg12, hits give low values
# [24] = S. cerevisiae deletion strains, locus YPL055C, strain LGE1, hits give low values
# [25] = S. cerevisiae deletion strains, locus YPL241C, strain CIN2, hits give low values
# [26] = S. cerevisiae deletion strains, locus YPR135W, strain CTF4, hits give low values
# [27] = S. cerevisiae strains, strain wild type, hits give low values
compound,measurement,setting,value
CCn1nc(C)cc1C(=O)O,normalized growth,[1],0.992
same,normalized growth,[2],1.01
same,normalized growth,[3],1.03
same,normalized growth,[4],0.914
same,normalized growth,[5],1.03
same,normalized growth,[6],1.02
same,normalized growth,[7],1.07
same,normalized growth,[8],1.01
same,normalized growth,"S. cerevisiae deletion strains, locus YJL187C, strain SWE1, hits give low values",1.02
same,normalized growth,[9],0.962
same,normalized growth,[10],1.02
same,normalized growth,[11],1.02
same,normalized growth,[12],1.1
same,normalized growth,[13],1.02
same,normalized growth,[14],1.3 [resistant] (active)
same,normalized growth,[15],1.07
same,normalized growth,[16],1.02
same,normalized growth,[17],1.01
same,normalized growth,[18],0.987
same,normalized growth,[19],1.24
same,normalized growth,[20],1
same,normalized growth,[21],1.04
same,normalized growth,[22],0.999
same,normalized growth,[23],1.02
same,normalized growth,[24],0.931
same,normalized growth,[25],1.03
same,normalized growth,[26],0.994
same,normalized growth,[27],1.02
CCOC(=O)c1nnc2cc(C)nn2c1C,normalized growth,[1],0.981
same,normalized growth,[2],1.01
same,normalized growth,[3],0.98
same,normalized growth,[4],0.951
same,normalized growth,[5],1
same,normalized growth,[6],1
same,normalized growth,[7],1.01
same,normalized growth,[8],1
same,normalized growth,[9],0.987
same,normalized growth,[10],1.03
same,normalized growth,[11],0.995
same,normalized growth,[12],1.04
same,normalized growth,[13],1.01
same,normalized growth,[14],1
same,normalized growth,[15],1.06
same,normalized growth,[16],0.968
same,normalized growth,[17],1
same,normalized growth,[18],0.95
same,normalized growth,[19],0.989
same,normalized growth,"S. cerevisiae deletion strains, locus YNL128W, strain TEP1, hits give low values",1.01
same,normalized growth,[20],0.988
same,normalized growth,[21],1.03
same,normalized growth,[22],1
same,normalized growth,[23],1.03
same,normalized growth,[24],0.923
same,normalized growth,[25],0.986
same,normalized growth,[26],1
same,normalized growth,[27],1.02
